Reference: PubChem BioAssay (Tox21)
Unmarked numbers belong to inactive results. Inconclusive results are not listed. Entries that show only a call come without a potency. Activity calls are given as the source filed them. Unless noted, calls come from the whole dose curve; as a rule, active = well fitted curve in the direction sought with a large enough effect in the repeat runs; inconclusive = weak or mixed curves; inactive = no such curve, though single readings can be large; an effect the other way counts as inactive or inconclusive.

Columns and labels:
[1] = qHTS assay to identify small molecule antagonists of the glucocorticoid receptor (GR) signaling pathway - cell viability counter screen (AID 720693); note: nearly all actives have a fitted effect of over 55% in size; note: potency is the fitted concentration of half-maximal effect
[2] = qHTS assay for identifying genotoxic compounds that show differential cytotoxicity against isogenic chicken DT40 cell lines with known DNA damage response pathways - wild type cell line (AID 743012); note: nearly all actives have a fitted effect of over 60% in size; note: potency is the fitted concentration of half-maximal effect
How it was run: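 Using parental DT40 (300 cells/well), compounds delivered in DMSO incubate 40 h at 37 C/5% CO2. CellTiter-Glo reagent then stands 30 min at room temperature, and luminescence gives cell viability.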

[3] = qHTS assay for identifying genotoxic compounds that show differential cytotoxicity against isogenic chicken DT40 cell lines with known DNA damage response pathways - Rev3 mutant cell line (AID 743014); note: nearly all actives have a fitted effect of over 55% in size; note: potency is the fitted concentration of half-maximal effect
[4] = qHTS assay for identifying genotoxic compounds that show differential cytotoxicity against isogenic chicken DT40 cell lines with known DNA damage response pathways - Rad54/Ku70 mutant cell line (AID 743015); note: nearly all actives have a fitted effect of over 60% in size; note: potency is the fitted concentration of half-maximal effect
[5] = qHTS assay to identify small molecule antagonists of the androgen receptor (AR) signaling pathway - cell viability counter screen (AID 743033; note: nearly all actives have a fitted effect of over 45% in size; note: potency is the fitted concentration of half-maximal effect)
[6] = target: Androgen receptor (Homo sapiens) (UniProt P10275); test: qHTS assay to identify small molecule antagonists of the androgen receptor (AR) signaling pathway (AID 743035; active = well fitted inhibition curve with a large enough effect in the signal ratio in the repeat runs, not every such curve was filed as active; the % refers to the signal ratio; note: potency is the fitted concentration of half-maximal effect)
Androgen receptor (Homo sapiens), sequence (P10275 whole entry, looked up): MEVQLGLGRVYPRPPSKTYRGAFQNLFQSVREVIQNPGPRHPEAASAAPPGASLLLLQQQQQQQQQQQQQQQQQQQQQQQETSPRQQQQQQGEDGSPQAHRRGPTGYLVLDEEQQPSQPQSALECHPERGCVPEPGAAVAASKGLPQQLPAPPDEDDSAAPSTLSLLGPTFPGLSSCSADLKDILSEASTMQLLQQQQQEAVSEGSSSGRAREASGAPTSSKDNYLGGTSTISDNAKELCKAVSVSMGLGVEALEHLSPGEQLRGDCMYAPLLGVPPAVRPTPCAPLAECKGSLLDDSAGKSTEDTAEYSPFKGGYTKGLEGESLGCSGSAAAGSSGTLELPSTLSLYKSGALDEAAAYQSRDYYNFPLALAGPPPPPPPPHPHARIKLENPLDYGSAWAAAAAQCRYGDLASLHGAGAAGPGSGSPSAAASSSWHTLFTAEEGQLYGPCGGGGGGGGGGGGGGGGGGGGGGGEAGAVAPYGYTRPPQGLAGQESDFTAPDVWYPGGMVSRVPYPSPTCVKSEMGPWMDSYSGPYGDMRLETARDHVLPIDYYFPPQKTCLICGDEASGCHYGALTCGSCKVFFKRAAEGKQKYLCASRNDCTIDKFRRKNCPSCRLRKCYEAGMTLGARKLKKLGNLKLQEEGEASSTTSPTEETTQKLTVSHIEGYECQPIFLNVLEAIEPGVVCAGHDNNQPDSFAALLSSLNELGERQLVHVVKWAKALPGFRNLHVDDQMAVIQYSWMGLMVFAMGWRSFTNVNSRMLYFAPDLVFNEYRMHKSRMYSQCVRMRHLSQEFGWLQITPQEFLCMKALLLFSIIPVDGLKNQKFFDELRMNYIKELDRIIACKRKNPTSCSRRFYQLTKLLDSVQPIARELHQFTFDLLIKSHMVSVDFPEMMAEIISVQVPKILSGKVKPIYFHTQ
How it was run: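 Using qHTS, AR-UAS-bla GripTite HEK293 cells received compound, then R1881, and were cultured 16 h at 37C/5% CO2 before a 2 h room-temperature LiveBLAzer B/G FRET substrate step and fluorescence measurement.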

[7] = target: Androgen receptor (Homo sapiens) (UniProt P10275); test: qHTS assay to identify small molecule agonists of the androgen receptor (AR) signaling pathway using the MDA cell line (AID 743040; note: nearly all actives have a fitted effect of over 20% in size; note: potency is the fitted concentration of half-maximal effect)
How it was run: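 MDA-kb2 breast carcinoma cells carrying MMTV-luciferase (responsive to AR and GR), plated 5 h then treated 16 h with compounds at 37C, 0% CO2. Read-out was ONE-Glo luminescence after 30 min at room temperature.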

[8] = qHTS assay to identify small molecule antagonists of the androgen receptor (AR) signaling pathway using the MDA cell line - cell viability counter screen (AID 743041; note: nearly all actives have a fitted effect of over 45% in size; note: potency is the fitted concentration of half-maximal effect)
How it was run: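 MDA-kb2 AR-luc cells (MMTV-luciferase, AR/GR responsive) treated with compounds plus R1881 agonist for 16 h at 37C. CellTiter-Fluor added at 15.5 h; fluorescence read after 30 min in the same wells.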

[9] = target: Androgen receptor (Homo sapiens) (UniProt P10275); test: qHTS assay to identify small molecule antagonists of the androgen receptor (AR) signaling pathway using the MDA cell line (AID 743042; note: nearly all actives have a fitted effect of over 55% in size; note: potency is the fitted concentration of half-maximal effect)
How it was run: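 MDA-kb2 breast carcinoma cells carrying MMTV-luciferase (AR/GR responsive) were co-treated with compounds and the agonist R1881 for 16 h at 37C. Inhibition read as ONE-Glo luminescence; CellTiter-Fluor fluorescence measured in parallel for cytotoxicity.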

[10] = qHTS assay to identify small molecule antagonists of the thyroid receptor (TR) signaling pathway - cell viability counter screen (AID 743064); note: nearly all actives have a fitted effect of over 50% in size; note: potency is the fitted concentration of half-maximal effect
How it was run: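 Viability of T3-stimulated (1 nM final) GH3.TRE-Luc cells is measured by CellTiter-Fluor fluorescence after 23.5 h compound exposure at 37 °C plus 30 min reagent incubation.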

[11] = qHTS assay to identify small molecule antagonists of the thyroid receptor (TR) signaling pathway (AID 743065); note: nearly all actives have a fitted effect of over 55% in size; note: potency is the fitted concentration of half-maximal effect
How it was run: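 GH3.TRE-Luc rat pituitary cells (two TREs driving luciferase) were dosed with compound, then stimulated with 1 nM T3 (final) for 23.5 h at 37 C. ONE-Glo luminescence was the read-out, with CellTiter-Fluor fluorescence as the cytotoxicity counter-screen.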

[12] = system: thyroid hormone receptor (rat, GH3 cells); test: qHTS assay to identify small molecule agonists of the thyroid receptor (TR) signaling pathway (AID 743066; calls by dose curve)
[13] = target: Estrogen receptor (Homo sapiens) (UniProt P03372); test: qHTS assay to identify small molecule antagonists of the estrogen receptor alpha (ER-alpha) signaling pathway (AID 743069; active = well fitted curve in the direction sought with a large enough effect in the signal ratio in the repeat runs, not every such curve was filed as active; the % refers to the signal ratio)
Estrogen receptor (Homo sapiens), sequence (P03372 whole entry, looked up): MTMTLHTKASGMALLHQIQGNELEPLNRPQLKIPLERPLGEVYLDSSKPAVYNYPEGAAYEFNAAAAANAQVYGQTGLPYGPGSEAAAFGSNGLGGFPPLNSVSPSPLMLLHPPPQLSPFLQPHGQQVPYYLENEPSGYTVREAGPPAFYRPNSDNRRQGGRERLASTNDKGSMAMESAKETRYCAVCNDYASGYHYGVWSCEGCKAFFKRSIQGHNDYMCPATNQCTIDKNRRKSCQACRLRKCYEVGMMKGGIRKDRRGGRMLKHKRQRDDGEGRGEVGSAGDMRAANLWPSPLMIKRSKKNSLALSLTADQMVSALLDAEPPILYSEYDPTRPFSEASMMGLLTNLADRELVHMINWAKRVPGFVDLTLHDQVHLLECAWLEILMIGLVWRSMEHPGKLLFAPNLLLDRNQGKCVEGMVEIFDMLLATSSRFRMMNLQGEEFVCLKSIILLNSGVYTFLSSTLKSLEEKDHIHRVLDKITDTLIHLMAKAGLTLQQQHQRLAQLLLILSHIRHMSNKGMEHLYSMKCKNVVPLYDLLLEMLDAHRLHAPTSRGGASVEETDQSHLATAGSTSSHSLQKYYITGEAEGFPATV
How it was run: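 HEK293 ER-alpha-UAS-bla GripTite cells, held overnight in 2% charcoal-stripped FBS, 5,000 cells/well, preincubated 4 h, then compound plus 17beta-estradiol for 18 h at 37C. Beta-lactamase read by LiveBLAzer B/G FRET substrate, 2 h at room temperature.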

[14] = qHTS assay to identify small molecule antagonists of the estrogen receptor alpha (ER-alpha) signaling pathway - cell viability counter screen (AID 743074; calls by dose curve;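 note: HEK293 cells carrying ER-alpha-UAS-bla reporter stimulated with 17beta-estradiol; nearly all actives have a fitted effect of over 45% in size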; note: potency is the fitted concentration of half-maximal effect)
[15] = target: Estrogen receptor (Homo sapiens) (UniProt P03372); test: qHTS assay to identify small molecule agonists of the estrogen receptor alpha (ER-alpha) signaling pathway (AID 743075; calls by dose curve); conditions: HEK293 ER-alpha-UAS-bla, beta-lactamase FRET ratio, 18 h; activation: at 70.1 µM (top of the series)
[16] = target: Estrogen receptor (Homo sapiens) (UniProt P03372); test: qHTS assay to identify small molecule agonists of the estrogen receptor alpha (ER-alpha) signaling pathway using the BG1 cell line (AID 743079); conditions: BG1Luc4E2 cells, ERE-luciferase agonist, 22 h; at 70.3 µM (top of the series); note: nearly all actives have a fitted effect of over 20% in size
[17] = qHTS assay to identify small molecule antagonists of the estrogen receptor alpha (ER-alpha) signaling pathway using the BG1 cell line (AID 743080; calls by dose curve;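 note: BG1 cells stimulated with 17beta-estradiol alongside compound; nearly all actives have a fitted effect of over 25% in size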)
How it was run: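 After 5 days in phenol-red-free 10% charcoal-stripped FBS medium, BG1-Luc-4E2 cells were seeded, left 24 h at 37 C, co-treated with compounds and 17beta-estradiol for 21.5 h, then assayed for viability and luciferase.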

[18] = qHTS assay to identify small molecule antagonists of the estrogen receptor alpha (ER-alpha) signaling pathway using the BG1 cell line - cell viability counter screen (AID 743081);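 note: compound given together with 17beta-estradiol as the ER stimulus; nearly all actives have a fitted effect of over 45% in size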; note: potency is the fitted concentration of half-maximal effect
Aromatase (Homo sapiens) = Aromatase (Homo sapiens) (UniProt P11511); test: qHTS assay to identify aromatase inhibitors (AID 743083); note: nearly all actives have a fitted effect of over 55% in size; note: potency is the fitted concentration of half-maximal effect
Aromatase (Homo sapiens), sequence (P11511 whole entry, looked up): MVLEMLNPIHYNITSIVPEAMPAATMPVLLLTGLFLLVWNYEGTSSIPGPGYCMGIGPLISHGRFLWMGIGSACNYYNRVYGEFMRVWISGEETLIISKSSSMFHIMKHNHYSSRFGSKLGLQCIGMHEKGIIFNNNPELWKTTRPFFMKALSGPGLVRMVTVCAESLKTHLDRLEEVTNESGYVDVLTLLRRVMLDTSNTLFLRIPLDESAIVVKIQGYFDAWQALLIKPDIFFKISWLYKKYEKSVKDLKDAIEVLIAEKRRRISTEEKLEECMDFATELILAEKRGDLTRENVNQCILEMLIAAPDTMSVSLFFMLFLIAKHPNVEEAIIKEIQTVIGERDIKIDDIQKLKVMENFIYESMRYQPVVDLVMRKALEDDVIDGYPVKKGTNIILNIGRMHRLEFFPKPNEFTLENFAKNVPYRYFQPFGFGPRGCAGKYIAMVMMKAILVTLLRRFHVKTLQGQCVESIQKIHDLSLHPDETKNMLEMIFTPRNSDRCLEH

[19] = target: Androgen receptor (Homo sapiens) (UniProt P10275); test: qHTS assay to identify small molecule agonists of the androgen receptor (AR) signaling pathway (AID 743036; active = well fitted activation curve with a large enough effect in the signal ratio in the repeat runs, with a control signal flat, not every such curve was filed as active; the % refers to the signal ratio)
How it was run: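 Screening used 2,000 AR-bla HEK293 cells per well, treated 16 h at 37C with test compounds in DMSO alongside positive and DMSO-only controls; beta-lactamase activity was then read by LiveBLAzer B/G FRET fluorescence after 2 h at room temperature.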

SMILES	Potency [1]	Potency [2]	Potency [3]	Potency [4]	Potency [5]	Potency [6]	Potency [7]	Potency [8]	Potency [9]	Potency [10]	Potency [11]	Potency [12]	Potency [13]	Potency [14]	Potency [15]	activation [16]	Potency [17]	Potency [18]	Potency (Aromatase (Homo sapiens))	Potency [19]
Clc1ccc2nsnc2c1NC1=NCCN1	inactive	inactive	inactive	inactive	inactive	inactive	26.6 µM (active)	inactive	inactive	inactive	inactive	inactive	inactive	inactive	inactive	1.06%	inactive	inactive	inactive	
Nc1ccc(N)c2ccccc12	21.8 µM (active)	15.3 µM (active)	5.44 µM (active)	6.85 µM (active)	12.3 µM (active)		inactive	43.2 µM (active)	17.2 µM (active)	30.6 µM (active)	48.5 µM (active)	inactive		21.8 µM (active)	inactive			5.44 µM (active)		inactive
[O-][n+]1ccccc1SSc1cccc[n+]1[O-]	inactive	0.0596 µM (active)	0.0668 µM (active)	0.0841 µM (active)	0.169 µM (active)		inactive	1.56 µM (active)	1.19 µM (active)	0.266 µM (active)	0.211 µM (active)				inactive			inactive	0.15 µM (active)	
CCc1cc(Cc2cc(CC)cc(C(C)(C)C)c2O)c(O)c(C(C)(C)C)c1	11 µM (active)	21.7 µM (active)	19.3 µM (active)	15.4 µM (active)	24.5 µM (active)	13.8 µM (active)	inactive	inactive		7.7 µM (active)	6.11 µM (active)	inactive		15.5 µM (active)				68.6 µM (active)	30.6 µM (active)	
O=C(O)c1ccc(Cl)c(Cl)c1	inactive	inactive	inactive	inactive	inactive	inactive	inactive	inactive		inactive	inactive	inactive		inactive	inactive	-5.68%	inactive	inactive	inactive	inactive
CCCC(c1cc(C(C)(C)C)c(O)cc1C)c1cc(C(C)(C)C)c(O)cc1C	11.1 µM (active)	12.3 µM (active)	12.3 µM (active)	12.3 µM (active)	22.1 µM (active)			27.6 µM (active)		3.9 µM (active)	3.1 µM (active)	inactive		19.7 µM (active)					15.5 µM (active)	
